Screening data as filed in PubChem.
A selection: hits, their analogues and other compounds. The true share with any hit is near 1.2%.
PGK inhibitor – inhibitors of T. brucei phosphoglycerate kinase; P07378; PGK/GAPDH coupled, Kinase-Glo luminescence, 60 min; Potency, µM (series often up to 57.5 µM), for inactives: top-dose activity change, negative = inhibition, actives largely listed as inhibitors; 380,000 compounds, 0.043% hits; note: potency is the fitted concentration of half-maximal effect; nearly all actives have a fitted effect of over 60% in size
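Luminescent ATP detection (Kinase-Glo Plus) follows a 60-minute room-temperature incubation, with wells lacking PGK as controls. Buffer: 100 mM TEA (pH 7.6), 5 mM MgCl2, 0.01% Tween-20. Coupling enzyme GAPDH (100 nM final) supplies unstable 1,3-BPG in-well.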
GCN5L2 inh – inhibitors of human GCN5L2 histone acetyltransferase. Q92830. GCN5L2 HAT assay, ThioGlo1 CoA-SH fluorescence. Potency, µM (highest dose often 58.9 µM), without a hit: at the highest dose activity change, negative = inhibition, most hits filed as inhibitors. 390,000 compounds, 0.21% hits. AID 504327; note: potency is the fitted concentration of half-maximal effect
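Free CoA generated was detected with ThioGlo1 (50uM) fluorescence at Ex340nm/Em540nm, read immediately and after 20 min at room temperature. Enzyme, 20 nM in HEPES pH 7.5 buffer, saw compounds 15 min before adding 75uM H3(1-25) peptide and 70uM acetyl-CoA.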
KCNH2 3.1 inh – blocks the human KCNH2 3.1 channel isoform; activity change, % (tested at about 1.8 µM); AID 720553; 340,000 compounds, 0.95% hits; U2OS KCNH2 3.1, thallium flux FluxOr; active compounds read low;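 active = maximum activity change below -70%; inconclusive = maximum activity change from -70% to -50%; inactive = maximum activity change above -50%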;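 note: thallium influx rate constant from kinetic fluorescence after stimulation buffer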
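Virally transduced U2OS (3.1 isoform, 4 h infection in dark at RT) → overnight 37 C → FluxOr + Red40 in HBSS/HEPES, 45 min → stimulation buffer, 2 min kinetic read → rate constant vs DMSO controls.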
Pin1 inh – inhibitors of human Pin1 | Potency, µM (top dose mostly 115 µM), inactives show at the highest dose activity, negative = inhibition, hits mostly inhibitors | 390,000 compounds, 0.009% hits | Q13526 | AID 504891 | Pin1 FP peptide displacement, HiFluor488, 10 min; active = well fitted inhibition curve with a large enough effect in the polarisation, with a control signal flat, not every such curve was filed as active; inconclusive = small, poorly fitted or top-dose-only effect, or effect the other way, or a change in a side signal; inactive = no such curve, though single readings can be large or run the other way; the % refers to the polarisation; note: potency is the fitted concentration of half-maximal effect
Target sequence (Q13526 whole entry, looked up): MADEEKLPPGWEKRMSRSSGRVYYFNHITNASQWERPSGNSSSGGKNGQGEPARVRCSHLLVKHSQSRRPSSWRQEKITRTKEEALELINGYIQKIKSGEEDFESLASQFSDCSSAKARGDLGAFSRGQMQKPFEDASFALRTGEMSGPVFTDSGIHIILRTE
RGS4 inh – blocks human RGS4-accelerated GTP hydrolysis. Transcreener GDP fluorescence polarization, RGS4-accelerated GTP hydrolysis. Potency, µM (highest dose often 114 µM), inactives show top-dose activity change, negative = inhibition, actives largely listed as inhibitors. 390,000 compounds, 0.039% hits. AID 504845; note: potency is the fitted concentration of half-maximal effect; nearly all actives have a fitted effect of over 75% in size
Target sequence (P49798 whole entry, looked up): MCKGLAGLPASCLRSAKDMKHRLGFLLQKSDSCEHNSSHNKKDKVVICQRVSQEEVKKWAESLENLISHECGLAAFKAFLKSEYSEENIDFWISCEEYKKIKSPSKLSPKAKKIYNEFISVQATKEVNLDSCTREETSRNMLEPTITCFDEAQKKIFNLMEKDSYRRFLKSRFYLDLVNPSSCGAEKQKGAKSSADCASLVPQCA
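MLSMR compounds (23 nl, pin-transferred) preincubated 10 min at room temperature with a 500nM (2x) first reagent, then RGS4 at 900nM (2x) plus Transcreener GDP mix added; fluorescence polarization (620/688 nm) read before and after 90 min at 30 °C.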
KCNH2 WT inh – inhibitors of human wildtype KCNH2 potassium channel; AID 720551; 340,000 compounds, 0.37% hits; Q12809; activity change, % at 1.84 µM; U2OS, BacMam KCNH2, thallium flux FluxOr; active compounds read low;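 active = maximum activity change below -70%; inconclusive = maximum activity change between -70% and -50%; inactive = maximum activity change above -50%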
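U2OS cells transduced with wild-type KCNH2 virus are loaded with FluxOr dye for 45 min, and thallium flux is measured in kinetic reads before and after stimulation buffer. Rate constants are normalized to DMSO controls.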
Starred values were filed as active, the others as inactive; i = inactive; ? = inconclusive; · = not tested or not shown; [ ] = another dose, or the depositor's remark. Unless noted, calls come from the whole dose curve; as a rule, active = well fitted curve in the direction sought with a large enough effect; inconclusive = small, poorly fitted or top-dose-only effect, or another doubt; inactive = no such curve, though single readings can be large; an effect the other way counts as inactive or inconclusive. % is set by controls: 0 for no effect and ±100 for the full control effect.

SMILES	PGK inhibitor	GCN5L2 inh	KCNH2 3.1 inh	Pin1 inh	RGS4 inh	KCNH2 WT inh
CC(C(=O)Nc1cccc([N+](=O)[O-])c1)N1CCN(C/C=C/c2ccccc2)CC1 (configuration not stated)	6.7%	-1.2%	-85.3*	0.4%	-6.2%	8.9
CCOC(=O)C1(CCc2ccccc2)CCN(Cc2cc(OC)c(OC)cc2OC)CC1	-5.6%	3.6%	-98.6*	-4.7%	9.1%	-11.4
Cn1c(N2CCN(C(=O)NCc3ccccc3)CC2)nc2ccccc21	5.5%	-0.3%	-12.5	3.9%	21.7%	5.8
Cc1cccc(OCC(=O)NCC2(N3CCN(C)CC3)CCCCC2)c1	0.1%	-7.0%	·	2.2%	10.5%	·
CC(C)(C)c1ccc(S(=O)(=O)/C=C/C#N)cc1	·	?	·	·	2.12µM*	·
O=C(Nc1cccc(-n2cnnn2)c1)c1ccoc1COc1ccc(Cl)cc1	-1.4%	-1.2%	-73.6*	-0.9%	7.5%	?
O=C(Nc1cccc(-n2cnnn2)c1)c1cc(Cl)ccc1Cl	i	-14.6%	-13.6	-8.5%	-1.4%	4.7
O=C(Nc1ccccc1)N1CCC2(CC1)CCN(C(=O)c1ccncc1)CC2	·	6.3%	·	·	·	·
OC1CCCN(CC(O)COC(c2ccc(F)cc2)c2ccc(F)cc2)C1 (configuration not stated)	1.4%	-6.2%	-1.0	-0.1%	-8.6%[56.9 µM]	60.6
O=C(Nc1nc2ccccc2[nH]1)c1ccccc1OC(F)F	-9.5%	-3.8%	17.1	0.3%	15.8%	-1.9
Cc1ccc(C(=O)NCc2ccc3c(c2)OCO3)cc1S(=O)(=O)N1CCCCC1	-6.1%	-20.4%	-13.6	-6.6%	13.8%	-91.0*
Cc1ccccc1C(=O)NC1CCN(CC(=O)N2CCCCC2C)CC1 (configuration not stated)	-5.8%	1.3%	-5.5	-4.2%	-4.4%	-81.1*
CCc1cccc2c1Sc1ccccc1CC2N1CCNCC1 (configuration not stated)	-3.4%	·	-76.7*	-0.2%	-1.2%	1.6
CC(C(=O)NCCN1CCOCC1)(c1ccccc1)c1ccccc1	i	-3.7%	1.2	4.6%	4.1%	3.4
CS(=O)(=O)c1ccc2nc(NC3(C(F)(F)F)N=C4SCCN4C3=O)sc2c1 (configuration not stated)	·	-4.7%	4.0	-4.8%	6.1%	-85.0*
COc1ccc(N2CSC3=C(C#N)C(c4cccs4)CC(=O)N3C2)cc1 (configuration not stated)	i	12.6µM*	8.9	-15.0%	-20.3%	0.5
CCCN1CNc2c(c(=O)[nH]c(=S)n2CCc2cc(Cl)cc(Cl)c2)C1	·	·	·	11.3%	-4.5%	·
COc1ccc(-c2cc(C(=O)Nc3ccc(S(=O)(=O)Nc4onc(C)c4C)cc3)c3ccccc3n2)cc1OC	-4.8%	-17.1%	-81.2*	-0.5%	-13.7%	42.2
CCCN1CCc2nc(N3CCN(c4ncccn4)CC3)ncc2C1	-2.3%	23.3%	·	-1.6%	-28.9%	·
COC(=O)CN1C(=O)[C@@H]2[C@H](C1=O)[C@@H]1CC(C(=O)OC)=C[C@@H](C(=O)OC)C3C1=C(C(=O)[C@@]3(C)NC(=O)c1ccccc1)[C@@H]2C (some centres not stated)	·	·	·	-13.7%	9.2%	·
CN1C(C(=O)NCc2ccc(OC(F)(F)F)cc2)CC2Cn3c(nc4cc(Cl)c(Cl)cc43)C21 (configuration not stated)	-4.2%	13.1%	-78.7*	14.0%	-19.3%	?
Cc1cccc(NC(=O)Cn2c(=O)n(Cc3ccccc3)c(=O)c3oc4ccccc4c32)c1C	i	0.8%	·	-3.0%	4.9%	·
COc1ccc(C(=O)NC2CCCCCC2)cc1S(=O)(=O)N1CCCC1	-1.6%	0.0%	-18.8	0.5%	-4.4%	0.4
Cc1ccc(NC(=S)NCCN(C2CCCCC2)C2CCCC2)cc1C	0.0%	-3.5%	-33.5	7.2%	-0.4%	11.4
C=CCn1c(-c2csc(-c3ccccc3)n2)n[nH]c1=S	-7.1%	·	1.5	-4.4%	-50.5%	5.8
SMILES	PGK inhibitor	GCN5L2 inh	KCNH2 3.1 inh	Pin1 inh	RGS4 inh	KCNH2 WT inh
Cc1ccc([N+](=O)[O-])c(OCCCN2CCC(Cc3ccccc3)CC2)c1	2.1%	·	-96.6*	-12.6%	12.0%	-126.6*
CCc1cccc2c(-c3ccccc3)nc(SCC(=O)Nc3ccccc3)nc12	-5.7%	-10.8%	·	-0.8%	10.1%	·
COc1cccc(Nc2nnc(SCC(=O)Nc3sccc3C(N)=O)s2)c1	-1.0%	-0.3%	-97.2*	20.7%	-13.5%	-6.3
COc1ccc(C2=NOC(C(=O)Nc3ccc4c(c3)OCCO4)C2)cc1OC (configuration not stated)	-1.9%	-4.8%	-1.5	-0.2%	-6.0%	-11.9
CN(Cc1ccco1)c1cc(-c2cccnc2)ncn1	·	-4.0%	·	·	·	·
CCOc1ccc(NC(=O)CC2C(=O)N(CC)C(=S)N2CCN2CCOCC2)cc1 (configuration not stated)	-7.4%	-0.2%	-87.5*	-8.0%	-33.3%	0.0
CN(Cc1ccco1)c1cc(-c2ccc3c(c2)OCO3)ncn1	·	28.2µM*	·	·	·	·
O=C(CC1S/C(=N\S(=O)(=O)c2ccccc2)N(c2ccccc2)C1=O)Nc1ccc(F)cc1 (configuration not stated)	3.4%	-11.5%	-80.3*	25.1%	-2.6%	-29.2
CC(C)=CC[C@@H](O)C1=CC(=O)c2c(O)ccc(O)c2C1=O	·	25.1µM*	·	·	i	·
CCNC(=O)[C@@H]1CCCN1C(=O)[C@H](CCCN=C(N)N)NC(=O)[C@H](CC(C)C)NC(=O)[C@@H](Cc1c[nH]c2ccccc12)NC(=O)[C@H](Cc1ccc(O)cc1)NC(=O)[C@H](CO)NC(=O)[C@H](Cc1c[nH]c2ccccc12)NC(=O)[C@H](Cc1cnc[nH]1)NC(=O)[C@@H]1CCC(=O)N1	·	-13.0%	·	·	·	·
CC(=O)c1ccc2noc(-c3cccc(F)c3)c2c1	-6.0%	-17.4%	-82.8*	-0.6%	-22.9%	6.8
Cn1c(N2CCN(C(=O)Nc3ccc(C(F)(F)F)cc3)CC2)nc2ccccc21	0.5%	-10.9%	-74.4*	-6.5%	-42.3%[56.9 µM]	-82.3*
OC(COC(c1ccc(Cl)cc1)c1ccc(Cl)cc1)CN1CCc2ccccc2C1 (configuration not stated)	9.2%	-10.4%	·	-2.0%	5.6%	-70.7*
O=C(NCc1nc2cccnc2n1Cc1ccc(F)cc1)c1ccccc1C(F)(F)F	-4.4%	-0.1%	·	7.1%	18.3%	·
O=C(NC1CCCCC1)c1ccc2c(c1)N(Cc1ccc(Cl)cc1)C(=O)c1ccccc1S2(=O)=O	-1.1%	-7.0%	·	-0.9%	-0.8%	·
COc1ccc(NC(=O)N2CCCC3(CCN(C(=O)c4c(C)noc4C)CC3)C2)cc1	·	-10.7%	·	·	·	·
O=C(NCc1ccc2c(c1)OCO2)c1ccc(Cl)c(S(=O)(=O)N2CCOCC2)c1	i	-2.3%	-93.7*	-0.1%	7.5%	0.1
